Screens (PubChem BioAssay)
DRD3 antagonist = D3 dopamine receptor (human) antagonism; P35462; max response, negative = inhibition, %; D3R cells, DiscoveRx beta-arrestin luminescence, antagonist mode; stronger effect = lower value; 360,000 tested, 2.5% active; AID 652054; in the data active = max response below about -50%; inconclusive = no clear call, values can overlap the other calls; note: % is set by controls: 0 for no effect and ±100 for the full control effect
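Cells plated overnight at 1500 cells/well, then exposed to library compounds with dopamine controls for 90 minutes at 37 degrees C. DiscoveRx reagent added for 30–60 minutes at room temperature; luminescence read, quantitative HTS format.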
PI5P4Ka inh = blocks human PI5P4K alpha kinase activity; max response, %; P48426; AID 652105; PI5P4Kalpha enzyme, ADP-Glo luminescence, 60 min; stronger effect = lower value; 330,000 tested, 1.2% active; active = max response of -50% or lower; inconclusive = between -30% and -50%; inactive = -30% or higher; note: value at the top dose of about 77 µM; % is set by controls: 0 for no effect and ±100 for the full control effect
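PI5P4Kalpha ADP-Glo assay; 5 microM ATP final; 60 min RT reaction; HEPES pH 7.4/EGTA/CHAPS, 5% DMSO; controls lacking substrate or enzyme; luminescent end-point.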
PI4K2A inh = PI4K2A (human) kinase inhibition; 420,000 tested, 0.13% active; activity change, negative = inhibition, % at 76.9 µM; purified PI4K2A, ADP-Glo luminescence, 1 h; stronger effect = lower value; Q9BTU6; in the data active = activity change below about -50%; inconclusive = mostly about -30% to -49%;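 note: -100% = wells without enzyme as full effect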
Target sequence (Q9BTU6 whole entry, looked up): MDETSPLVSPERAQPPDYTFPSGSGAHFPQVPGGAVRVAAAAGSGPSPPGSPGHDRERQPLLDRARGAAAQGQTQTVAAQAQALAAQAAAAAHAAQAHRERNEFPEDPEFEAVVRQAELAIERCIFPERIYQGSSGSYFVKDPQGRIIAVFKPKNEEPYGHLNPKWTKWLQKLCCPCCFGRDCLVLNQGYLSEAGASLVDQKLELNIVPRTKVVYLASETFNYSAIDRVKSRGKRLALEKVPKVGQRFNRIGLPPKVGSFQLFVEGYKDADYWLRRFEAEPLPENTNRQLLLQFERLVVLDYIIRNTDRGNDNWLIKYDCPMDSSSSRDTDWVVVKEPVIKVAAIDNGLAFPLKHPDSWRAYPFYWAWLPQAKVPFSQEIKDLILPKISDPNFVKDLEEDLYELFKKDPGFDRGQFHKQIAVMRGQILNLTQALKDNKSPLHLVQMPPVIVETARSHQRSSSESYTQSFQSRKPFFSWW
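PI4K2A activity was measured by ADP-Glo luminescence: enzyme (4 ug/mL stock) and phosphatidylinositol (1.2 mM stock) in Tris pH 7.5/MgCl2/EGTA/Triton X-100 buffer were reacted with ATP (300 microM stock) for one hour at ambient temperature.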
D3 ag = D3 dopamine receptor (human) agonism. AID 652048. 410,000 tested, 0.58% active. max activation, %. P35462. D3R DiscoveRx beta-arrestin cells, luminescence, 90 min; in the data active = max activation above about 30%; note: 0% is about no effect
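Cells at 1500/well, incubated overnight, then treated with pinned compounds (dopamine as control) for 90 min at 37 degrees C. DiscoveRx reagent added for 30 - 60 minutes at room temperature; luminescence read.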
LDHA inh = inhibitors of human lactate dehydrogenase A | P00338 | purified LDHA, NADH/diaphorase-resazurin fluorescence; stronger effect = lower value | activity change, % (values are at about 110 or 230 µM) | 480,000 tested, 0.15% active | AID 1347041; in the data active = activity change below about -30%; inconclusive = mostly about -25% to -30%;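 note: plate controls were DMSO wells for no effect and wells without enzyme for full effect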
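Resorufin fluorescence (ex540/em590), read at 0 and 20 min after diaphorase/resazurin addition, reports the NADH left after a 5 min room-temperature reaction of 2 nM human LDH5 with 0.06 mM NADH and 0.2 mM pyruvate.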
ADP-Glo interf = counter-screen for PI5P4K inhibitors: ADP-Glo detection interference, no enzyme; Potency, µM (highest dose often 76.9 µM), inactives show top-dose activity change, negative = inhibition, most hits filed as inhibitors; shares compounds with PI5P4Ka inh; ADP-Glo detection counter-screen, luciferase luminescence, no enzyme; 1,100 tested, under 10 active; active = well fitted curve in the direction sought with a large enough effect; inconclusive = small, poorly fitted or top-dose-only effect, or another doubt; inactive = no such curve, though single readings can be large or run the other way
Starred values were filed as active, the others as inactive; ? = inconclusive; · = no result given. Hits are enriched below; roughly 3.3% of the tested compounds scored in any of these assays.

SMILES | DRD3 antagonist | PI5P4Ka inh | PI4K2A inh | D3 ag | LDHA inh | ADP-Glo interf
COc1ccccc1Cc1c(-c2ccco2)nc2ccc(Br)cn12 | 0 | -56* | -22 | 0 | 1 | -5%
O=C(Nc1cccc(S(=O)(=O)NC2=NCCC2)c1)c1cc(-c2ccco2)nc2ccccc12 | 8 | -75* | ? | 8 | 1 | -4%
CC(=O)Nc1cc(-c2cccc(C(=O)NCCN(C)C)c2)cn2c(-c3ccc(S(C)(=O)=O)cc3)cnc12 | -8 | 17 | 4 | 1 | -1 | ·
Oc1ccc(Br)cc1C=Nc1ccc(Cl)cc1 | -3 | -13 | 0 | -1 | 3 | ·
O=C(CSc1nc(C(F)(F)F)cc(=O)[nH]1)N1CCCCCC1 | -2 | -14 | 0 | 4 | -2 | ·
COc1ccc2ccccc2c1C1CC(=O)N2CN(C3CCCCC3)CSC2=C1C#N (stereo not given) | -28 | -56* | -5 | -6 | 12 | -5%
O=C(COC(=O)CCC(=O)c1ccc(Cl)cc1)NCc1ccco1 | 6 | -52* | -2 | -13 | 1 | 0%
CN(Cc1ccccc1)C(=O)c1csc([C@H]2C[C@H](O)[C@@H](CO)O2)n1 | 0 | 0 | -9 | -2 | -10 | -3%
CCc1ccc2c(c1)c(=O)c(S(=O)(=O)c1ccccc1)cn2CC(=O)Nc1ccc(F)c(Cl)c1 | · | · | · | · | 3 | ·
O=C(O)CCC(=O)N1CCC(n2nnc3cc(C(F)(F)F)ccc32)CC1 | 8 | -24 | 7 | 3 | -5 | 2%
NC(=O)c1c(NC(=O)C2c3ccccc3Oc3ccccc32)sc2c1CCCCC2 | 5 | -54* | -11 | -2 | -5 | 4%
CCO[C@@H]1OC(C(=O)NCc2ccccc2)=C[C@H](C(C)(C)C)[C@H]1CCCO | 0 | 0 | -8 | 0 | -1 | -10%
C/C(=N\NC(=O)c1ccc(Cl)c(Cl)c1)c1ccc(Br)s1 | -2 | -3 | 2 | -6 | -4 | ·
CCOC(=O)C1CCCN(C(=O)c2ccc(F)c(C)c2)CC1 (stereo not given) | 0 | ? | -5 | -6 | -2 | -1%
Cc1ccc(S(=O)(=O)N(C(=O)c2ccco2)c2cc3sc(=O)oc3c3ccccc23)cc1 | -4 | -56* | -13 | 1 | 28 | -1%
COc1ccc(S(=O)(=O)N2CCN(C(=O)C3COc4ccccc4O3)CC2)cc1 (stereo not given) | 11 | -74* | -8 | 0 | -1 | 4%
CC1CCc2c(sc3ncnc(NS(=O)(=O)c4cccs4)c23)C1 (stereo not given) | -13 | -55* | -5 | 0 | -3 | 2%
CCOC(=O)Cc1csc(NC(=O)Cc2cccs2)n1 | -4 | -58* | -3 | -3 | 0 | 0%
N#Cc1ccccc1OCc1cccc(C(N)=O)c1 | · | · | · | · | -3 | ·
CCn1c(C(=O)OC)cc2c1ccn2-c1ccc(F)cc1 | -77* | -50* | -23 | 4 | 21 | -2%
COc1ccc(-c2noc(Cn3nc(-c4ccc(C)c(C)c4)c4ccccc4c3=O)n2)c(OC)c1 | · | · | · | · | 13 | ·
COc1ccc2[nH]c3c(c2c1)CCN[C@]31C(=O)N(Cc2ccccc2)c2ccccc21 | · | · | 3 | · | · | ·
COc1cccc(CNS(=O)(=O)c2ccccc2Br)c1OC | 6 | -60* | 1 | 32* | -8 | 1%
O=C(COC(=O)C1CC2C=CC1C2)NCc1ccco1 (stereo not given) | -18 | -74* | -16 | 2 | 0 | -1%
Cc1ccccc1CNC(=O)c1ccc2nc([C@@H]3O[C@H](CO)[C@H](O)[C@H](O)[C@H]3O)[nH]c2c1 | -19 | -88* | 3 | -10 | -8 | 3%
SMILES | DRD3 antagonist | PI5P4Ka inh | PI4K2A inh | D3 ag | LDHA inh | ADP-Glo interf
COc1cc(Cl)c(C)cc1NC(=O)CN1CCN(S(=O)(=O)Cc2ccccc2)CC1 | · | · | · | · | 12 | ·
Cc1cc(C(=O)OCC(=O)Nc2cc(S(=O)(=O)N3CCOCC3)ccc2Cl)c(C)o1 | -7 | 5 | -2 | 1 | 2 | 1%
CCNC(=O)COC(=O)c1cc(-c2ccco2)nc2ccccc12 | -21 | -78* | -9 | 11 | 1 | 3%
COc1ccc(C(C(=O)Nc2c(C)cccc2C)n2c(=O)c(-c3ccco3)nc3ccccc32)cc1 (stereo not given) | 4 | ? | ? | -12 | 4 | ·
CC1CCCC(C)N1C(=O)COC(=O)CNC(=O)c1ccccc1 (stereo not given) | 6 | -4 | 2 | -8 | -7 | -1%
O=C(c1nc2ccccn2c1CNCC1OCCc2ccccc21)N1CCOCC1 (stereo not given) | -26 | -1 | -6 | -10 | -9 | ·
CCc1ccc(-c2cc3c(=O)n(CC(=O)NCCCN4CCC(Cc5ccccc5)CC4)nc(C)n3n2)cc1 | -15 | -15 | 0 | -15 | 0 | ·
COc1ccccc1CNc1nc(NCc2ccc(C(C)C)cc2)c2sccc2n1 | ? | · | -3 | -11 | -5 | -5%
CCCCNC(=O)c1ccc2nc(-c3ccco3)c(-c3ccco3)nc2c1 | -15 | -73* | ? | -1 | 13 | -10%
Cc1ccc(-c2csc(NS(=O)(=O)c3cccc(F)c3)n2)o1 | 12 | -68* | -2 | -6 | -5 | 2%
CCOC(=O)C(=Cc1ccncc1)C(=O)OCC | · | · | · | · | 10 | ·
O=C(CN1CCCCC1)Nc1nnc(-c2ccc([N+](=O)[O-])cc2)s1 | 82 | -70* | -1 | -7 | 3 | 1%
COc1cccc(-n2nnc3c(N4CCN(S(=O)(=O)c5ccc(C)c(C)c5)CC4)ncnc32)c1 | · | · | · | · | 4 | ·
O=C(CCS(=O)(=O)c1ccc2c(c1)NC(=O)CS2)NCCc1ccc(Cl)cc1 | -1 | -60* | -2 | 4 | -3 | 0%
CC(C)OCc1cc(CN2CCN(c3cccc(C(F)(F)F)c3)CC2)c(O)c2ncccc12 | · | · | -1 | -14 | 4 | ·
Cc1c(Cl)cccc1NC(=O)Cn1nnc(C(=O)NCc2cccs2)c1N | -14 | ? | -2 | -2 | -6 | -7%
CC1CC(NC(=O)CCCC(=O)O)CC(C)(C)C1 (stereo not given) | · | · | · | · | 3 | ·
Cc1nc(N)sc1-c1csc(Nc2cccc(C(=O)O)c2)n1 | 3 | -52* | -3 | 3 | 6 | -8%
COc1ccc(-c2c(C#N)c(C)nc3c2C(=O)c2ccccc2-3)cc1 | 10 | 2 | -3 | 2 | 0 | ·
CC(C)Cn1c(SCC(=O)NCc2ccc(Cl)cc2)nc2ncccc2c1=O | · | · | · | · | 11 | ·
COc1ccc(-c2cc(C(F)F)n3ncc(C(=O)n4ccnc4C)c3n2)cc1 | -16 | -26 | -6 | -4 | -10 | 3%
Cc1c(C(=O)N2CCN(C(=O)c3ccccc3)CC2)oc2ccc(F)cc12 | 9 | -54* | -7 | -4 | -4 | 3%
CC(C)Oc1ccc(/C=C(/C#N)c2ccc(Cl)cc2)cc1Cl | · | · | · | · | 1 | ·
O=C(NCc1ccccc1)C(c1ccccc1F)n1c(=O)c(-c2ccco2)nc2ccccc21 (stereo not given) | 0 | -64* | -22 | 7 | 2 | -5%
CCOc1ccc(CC(=O)Nc2sc(Cc3ccccc3)c(C)c2C(N)=O)cc1OCC | 0 | -53* | -5 | 2 | 5 | -2%
CCc1ccccc1NC(=O)NCc1nc(-c2ccccc2)oc1C | · | · | · | · | -8 | ·
